“And” between values parts separate entries of the source, which are not always exact repeats. Equal values may be shown once. The whole screen tested about 350,000 compounds, of which about 1,900 (0.54%) were called active. The sample as a whole holds a higher share of actives than the screen did. Unmarked numbers belong to inactive results.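 How the source made its calls: active means mean inhibition across replicates at least about 35%, with every replicate also reaching that limit (limit read from the data); inconclusive means only one of the two criteria met; inactive means neither criterion met.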

Chain of Caspase-6 (Homo sapiens) (P55212 24-179 limits assumed): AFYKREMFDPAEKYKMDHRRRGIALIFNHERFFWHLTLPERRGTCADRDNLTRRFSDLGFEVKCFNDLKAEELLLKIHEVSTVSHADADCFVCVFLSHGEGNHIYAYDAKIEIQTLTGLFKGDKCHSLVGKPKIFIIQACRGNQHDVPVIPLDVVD
Chain of Caspase-6 (Homo sapiens) (P55212 194-293 limits assumed): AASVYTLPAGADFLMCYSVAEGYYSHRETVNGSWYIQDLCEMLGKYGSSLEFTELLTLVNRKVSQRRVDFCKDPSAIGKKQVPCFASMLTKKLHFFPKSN

This assay has as its target Caspase-6 (Homo sapiens) (UniProt P55212). The experiment in a line: inhibition of CASP6 peptide cleavage – biochemical, VEID-R110 fluorescence, single point, set 2, primary screen (AID 686996).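 Further: 0% = median of neutral control wells and 100% = no fluorescence left.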 The note with it: purified caspase-6, Z-VEID-R110 cleavage fluorescence; at 12.5 µM; stronger effect = higher value.
Regarding `O=C1NC(=O)N(CCc2ccc(F)cc2)C(=O)/C1=C/C=C/c1ccccc1`, the inhibition is -1.88%.

As for `O=C1NC(=O)N(Cc2ccco2)C(=O)/C1=C\c1ccc(-c2ccc(F)cc2)o1`, the inhibition is 73.9% (active).

For `Cc1ccccc1N1C(=O)NC(=O)/C(=C\c2cc(C)n(C)c2C)C1=O`, the inhibition was 3.93%.

Take `COc1cccc(N2C(=O)NC(=O)/C(=C\c3cn(C)c4ccccc34)C2=O)c1`: the inhibition is 4.46%.

Turning to `COC(=O)[C@H]1[C@H](CO)[C@H]2Cn3c(ccc(C4=CCCC4)c3=O)[C@@H]1N2C(=O)CC1CC1`, the inhibition was 2.1%.

For the molecule `CCOC(=O)[C@]12Cc3ccccc3[C@H]1N(C1CCCCC1)C(=O)c1cc(OC)ccc12`, the inhibition was 1.66%.

As for `COC(=O)C1=C(c2ccc3ccccc3c2)C[C@@H]2CC[C@H]1N2C(=O)NCCO`, the inhibition was -0.313%.

Turning to `COc1ccc(CN2C(=O)NC(=O)/C(=C\c3ccc(OC)c(OC)c3OC)C2=O)cc1`, the inhibition was 4.46%.

Turning to `CC(C)CN1Cc2cc(N3CCCCC3)ccc2-n2nncc2C1`, the inhibition was -0.486%.

With `Cc1c(C(=O)O)cccc1-n1c(C)cc(/C=C2\C(=O)NC(=O)N(c3ccc4c(c3)OCO4)C2=O)c1C`, the inhibition is 26.5%.

For `COC(=O)[C@H]1[C@H](CO)[C@H]2Cn3c(cccc3=O)[C@H]2N1CC1CC1`, the inhibition is 1.75%.

Take `O=C1NC(=O)N(Cc2ccco2)C(=O)/C1=C\c1cccn1CCOc1ccccc1`: the inhibition is 61.1% (active).

Take `O=C(Cc1ccccn1)N1CCCCN2[C@H](C1)[C@H](c1ccc(-c3ccccc3F)cc1)[C@@H]2CO`: the inhibition is 1.27%.

Regarding `COc1cc(OC)cc(C(=O)NCCN2CCC3(CC2)C(=O)NCN3c2ccccc2)c1`, the inhibition is -14.3%.

As to `CCOC(=O)c1cccc(C2=C(CNC(=O)c3ccncc3)[C@H]3CC[C@@H](C2)N3Cc2ccccc2)c1`, the inhibition is 0.927%.

Turning to `CCOC(=O)[C@@H]1[C@@H]2NC(=O)N[C@@]1(C)Oc1ccccc12`, the inhibition is 1.71% and -2.72%.

Consider `O=C(Cc1ccccn1)N1CCCCN2[C@@H](CO)[C@@H](c3ccc(C#Cc4ccccc4)cc3)[C@@H]2C1`, for which the inhibition was -4%.

`COc1ccc(N2C(=O)/C(=C/c3ccco3)C(=O)NC2=S)cc1`: the inhibition was -1.07%.

On to `COC(=O)C1=C(c2ccc(C(C)=O)cc2)C[C@@H]2CC[C@H]1N2C(=O)NCCNC(C)=O`, for which the inhibition was 35.3% (active).

With `COC(=O)[C@@H]1[C@@H](CO)[C@@H]2Cn3c(ccc(-c4cccc(C(=O)N(C)C)c4)c3=O)[C@H]1N2C(=O)NC(C)C`, the inhibition was 0.335%.

`Cc1cc(/C=C2/C(=O)NC(=O)N(Cc3ccco3)C2=O)c(C)n1-c1ccc(C(=O)O)cc1`: the inhibition is 50.7% (active).

As to `COC1C(O)C(C)OC(OC2CCC3(C=O)C(CCC4C3CCC3(C)C(C5=CC(=O)OC5)CCC43O)C2)C1O` (stereo not given), the inhibition was 0.09%.

Take `c1cc2c(c(NC3=NCCCS3)c1)CCCC2`: the inhibition was -1.96%.

With `O=C1NC(=O)N(c2ccccc2)C(=O)/C1=C/c1ccc([N+](=O)[O-])s1`, the inhibition was 49.9% (active).

Regarding `COC(=O)C1=C(c2ccccc2)C[C@@H]2CC[C@H]1N2C(=O)NCc1ccco1`, the inhibition is 2.09%.

`O=C1NCN(c2ccccc2)C12CCN(C(c1cccs1)c1nnnn1C1CCCCC1)CC2` (stereo not given): the inhibition was 0.584%.

As to `COc1cccc(N2C(=O)NC(=O)/C(=C\c3ccc([N+](=O)[O-])s3)C2=O)c1`, the inhibition is 46% (active).

With `O=C(O)COc1ccccc1/C=C1\C(=O)NC(=O)N(CCC2=CCCCC2)C1=O`, the inhibition was 9.11%.

For the molecule `Cc1ccc(-n2c(C)cc(/C=C3\C(=O)NC(=O)N(C)C3=O)c2C)cc1C`, the inhibition was 12.1%.

With `Brc1ccc2c(c1)CNCc1cnnn1-2`, the inhibition was -1.24%.

Source of the values: PubChem BioAssay AID686996 (Broad Institute, 2013).
